The results in this text go back to PubChem BioAssay (NCI).

Structures are written as SMILES. This is part of a sample that, as a whole, favours compounds with a hit. Of some 79,000 tested, about 15% had one in any assay. Values without a mark were called inactive. Activity calls are given as the source filed them. No stated cut-off is given here; in the data, active means growth inhibition above about 70%; inactive means the rest.

The nature of assay [1]: NCI Yeast Anticancer Drug Screen. Data for the rad50 strain (AID 155).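 Further: 0% = growth of vehicle-only cultures of the same strain.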 The settings on record: S. cerevisiae rad50 strain growth inhibition; at 50.0 µM; active compounds read high. A digest of the protocol:
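Relative growth inhibition (compound vs vehicle) was measured in yeast with a defined repair-gene alteration.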

Assay [2] in a line: NCI Yeast Anticancer Drug Screen. Data for the mec2-1 strain (AID 157). The conditions noted are these: S. cerevisiae mec2-1 strain, at 50.0 µM, active compounds read high. A digest of the protocol: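 Mutant yeast (mec2-1) grown with compound; growth inhibition relative to vehicle control reported.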
Assay [3] in a line: NCI Yeast Anticancer Drug Screen. Data for the sgs1 mgt1 strain (AID 161).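 Further: 0% = growth of cultures given vehicle only.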 The settings on record: S. cerevisiae sgs1 mgt1 strain, at 50.0 µM, active compounds read high. A digest of the protocol:
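Growth of a repair-deficient yeast mutant was monitored after compound treatment and expressed as inhibition relative to vehicle-treated cultures.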

A short description of assay [4]: NCI Yeast Anticancer Drug Screen. Data for the cln2 rad14 strain (AID 165).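 Further: 0% = growth equal to vehicle treated cultures.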 The settings on record: S. cerevisiae cln2 rad14 strain, at 50.0 µM, active compounds read high. A digest of the protocol: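 Readout is yeast growth inhibition versus vehicle-treated controls, using a strain with cln2 and rad14 alterations exposed to compound.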
Assay [5] in a line: NCI Yeast Anticancer Drug Screen. Data for the bub3 strain (AID 167). The settings on record: S. cerevisiae bub3 mutant strain, at 50.0 µM, active compounds read high. A digest of the protocol: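 Screening used yeast with an engineered genetic alteration affecting cell cycle control. Compound-exposed cultures were compared with vehicle cultures, and reduced growth was taken as inhibition.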

Assay [6] is described as follows: NCI Yeast Anticancer Drug Screen. Data for the mlh1 rad18 strain (AID 175). The settings on record: S. cerevisiae mlh1 rad18 strain growth inhibition; at 50.0 µM; active compounds read high. A digest of the protocol:
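Genetically defined yeast (DNA repair-deficient) exposed to compounds; growth inhibition determined relative to vehicle.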

As to `c1ccc2c(C3=NCCO3)cccc2c1`, the growth inhibition was 11.7% in assay [1]; 9.7% in assay [2]; 8.3% in assay [3]; -34.6% in assay [4]; 4% in assay [5]; 11.8% in assay [6].
For `C=CCNC(=S)N(Cc1ccccc1)Cc1ccccc1`, the growth inhibition was 86.2% (active) in assay [1]; 80% (active) in assay [2]; 91.9% (active) in assay [3]; 82.9% (active) in assay [4]; 88.7% (active) in assay [5]; 86.5% (active) in assay [6].
As to `C[N+]1(C)CC=C(N2CCOCC2)CC1`, the growth inhibition in assay [1] was -27.6%; in assay [2] it was -25.1%; in assay [3] it was -18.8%; in assay [4], -30%; in assay [5] it was -12.9%; in assay [6], -14.4%.
For the molecule `Cc1cc[n+]2c(c1)-c1cc(C)cc[n+]1CC2`, the growth inhibition is 26.7% in assay [1]; 1.15% in assay [2]; 14.3% in assay [3]; -10.8% in assay [4]; 0.6% in assay [5]; 6.3% in assay [6].
For the molecule `CC1C(O)CCC2C1(C)CCC1C2(C)CCC2(C)C3CC(C)(C)CCC3(C)CCC12C` (stereo unspecified), the growth inhibition is -4.9% in assay [1]; -3.3% in assay [2]; 12.4% in assay [3]; -10.1% in assay [4]; 5.75% in assay [5]; -6.75% in assay [6].
For the molecule `NC12CCC(CC1)C2`, the growth inhibition in assay [1] was -14.3%; in assay [2], 13.3%; in assay [3] it was -14.1%; in assay [4], -6.25%; in assay [5], -10.4%; in assay [6] it was -4.8%.
Regarding `CCCCCCCCCCCCCC/C(C(=O)OC)=C(/O)C(=O)OCC`, the growth inhibition was -40.4% in assay [1]; -30.4% in assay [2]; -27.6% in assay [3]; -17.2% in assay [4]; -57.8% in assay [5]; -19.9% in assay [6].
For the molecule `N#CC(C(=O)C(N)=O)c1nc2ccccc2s1` (stereo unspecified), the growth inhibition in assay [1] is 20.2%; in assay [2] it was 9.45%; in assay [3], 19.4%; in assay [4] it was 5.8%; in assay [5], -9.5%; in assay [6], 2.25%.
With `Cc1cc(C)c(S(=O)(=O)O)c(Cc2ccccc2)c1`, the growth inhibition is -14.4% in assay [1]; -10.6% in assay [2]; 31.5% in assay [3]; -11.6% in assay [4]; -3.35% in assay [5]; 0.45% in assay [6].
`COC(=O)c1cc(C(=O)OC)c2c3[nH]cnc3ncn2c1=O`: the growth inhibition was 24.4% in assay [1]; 9.85% in assay [2]; 15.9% in assay [3]; 18.6% in assay [4]; 3.65% in assay [5]; 21.4% in assay [6].
On to `CC1Cc2ccccc2C2=C3CC=CCC3C3C(=O)OC(=O)C3C21` (stereo unspecified), for which the growth inhibition in assay [1] is 11.4%; in assay [2], 8.05%; in assay [3] it was 0.5%; in assay [4], 2.3%; in assay [5], 6.05%; in assay [6], 7.65%.
As to `C[n+]1ccn(S(=O)(=O)[O-])c1`, the growth inhibition is 1.9% in assay [1]; 4.2% in assay [2]; -4.35% in assay [3]; 0.55% in assay [4]; -19.6% in assay [5]; -8.05% in assay [6].
For `Cc1ccc(NC(=O)C(=O)Cc2cc[n+]([O-])cc2)cc1`, the growth inhibition in assay [1] is -1.9%; in assay [2], -1.5%; in assay [3], 11.9%; in assay [4] it was 7.6%; in assay [5] it was 3.55%; in assay [6], 4.05%.
Consider `CC1(C)C2CCC1(C)C1(C2)OC(CCl)CS1` (stereo unspecified), for which the growth inhibition in assay [1] is 7.4%; in assay [2] it was -13.8%; in assay [3], 14.1%; in assay [4], 4.3%; in assay [5] it was 22.4%; in assay [6] it was 8.4%.
`COc1ccc(Cc2ccc(CO)cc2)cc1`: the growth inhibition in assay [1] is 4.6%; in assay [2] it was -18.9%; in assay [3] it was -31.9%; in assay [4], -20%; in assay [5] it was -7.7%; in assay [6] it was -14.2%.
For the molecule `CC(C)CNC(=O)c1ccccc1`, the growth inhibition is 0.45% in assay [1]; 5.1% in assay [2]; -1.6% in assay [3]; -3.2% in assay [4]; 0.5% in assay [5]; -4.65% in assay [6].
In the case of `CC(=O)OC1CCC2(C)C3=CCC4(C)C(C(C)=O)=CCC4C3CCC2C1` (stereo unspecified), the growth inhibition is -27.9% in assay [1]; -21.9% in assay [2]; -29.2% in assay [3]; 12.6% in assay [4]; -22.9% in assay [5]; -23.1% in assay [6].
`COc1ccc2c(cnc3c4cc(OC)c(OC)cc4ccc23)c1`: the growth inhibition in assay [1] was 15.2%; in assay [2] it was -0.85%; in assay [3], 4.05%; in assay [4] it was -4.9%; in assay [5] it was 24.9%; in assay [6], 3.6%.
Take `N=C1CCCS1`: the growth inhibition was -7.05% in assay [1]; -2.35% in assay [2]; -7.1% in assay [3]; -6.3% in assay [4]; -49.5% in assay [5]; -4.7% in assay [6].
Regarding `Nc1nc(N)c(N=Nc2ccc(S(=O)(=O)NC(=O)c3ccccc3)cc2)c(=O)[nH]1`, the growth inhibition is -8.4% in assay [1]; -4.3% in assay [2]; -6.9% in assay [3]; -9.35% in assay [4]; -2.55% in assay [5]; -8.9% in assay [6].
For the molecule `O=C1C2Cc3ccccc3CN2C(=O)N1CCN1CCOCC1` (stereo unspecified), the growth inhibition was 7.25% in assay [1]; -21.8% in assay [2]; -4.15% in assay [3]; 12.8% in assay [4]; 3.25% in assay [5]; 22.6% in assay [6].
